According to the supplement of paper PMC3334620:
The full ranking holds about 33,000 sequences; the median of “E-score (-0.5 to 0.5)” is about -0.043, and the highest 2% start at about 0.37. The entries come from a sample that favours the highest values as a whole.

target: T1, Upc2 (UniProt Q12151); experiment: PBM E-score (8-mer binding enrichment) (E-score (-0.5 to 0.5)); higher = stronger / more preferred TF binding; settings: protein concentration: 200 nM; construct: GST-full length
T1 sequence: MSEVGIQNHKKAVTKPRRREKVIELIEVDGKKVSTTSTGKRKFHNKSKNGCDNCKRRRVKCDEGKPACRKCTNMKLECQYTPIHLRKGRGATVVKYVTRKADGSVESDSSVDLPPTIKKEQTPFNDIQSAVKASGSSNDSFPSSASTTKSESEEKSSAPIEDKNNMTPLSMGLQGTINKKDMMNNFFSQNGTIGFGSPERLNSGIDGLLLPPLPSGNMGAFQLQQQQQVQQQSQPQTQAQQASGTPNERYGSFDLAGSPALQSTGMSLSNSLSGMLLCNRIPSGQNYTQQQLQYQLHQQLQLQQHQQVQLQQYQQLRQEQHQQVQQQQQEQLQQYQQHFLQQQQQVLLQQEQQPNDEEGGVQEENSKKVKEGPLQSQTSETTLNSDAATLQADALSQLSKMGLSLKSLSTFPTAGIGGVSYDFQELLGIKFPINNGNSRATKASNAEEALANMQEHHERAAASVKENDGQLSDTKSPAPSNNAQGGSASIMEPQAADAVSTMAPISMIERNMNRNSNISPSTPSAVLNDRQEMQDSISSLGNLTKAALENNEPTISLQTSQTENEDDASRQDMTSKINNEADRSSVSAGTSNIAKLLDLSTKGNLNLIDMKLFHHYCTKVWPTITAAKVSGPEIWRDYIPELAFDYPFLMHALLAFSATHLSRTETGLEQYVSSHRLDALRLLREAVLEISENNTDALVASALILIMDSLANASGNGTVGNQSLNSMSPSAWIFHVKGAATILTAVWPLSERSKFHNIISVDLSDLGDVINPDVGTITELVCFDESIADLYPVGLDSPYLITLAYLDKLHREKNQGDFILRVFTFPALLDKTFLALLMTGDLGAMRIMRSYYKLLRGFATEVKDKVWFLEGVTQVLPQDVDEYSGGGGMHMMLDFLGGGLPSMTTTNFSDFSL
Method: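 Universal 'all 10-mer' protein binding microarrays (Agilent AMADID 015681) probed with GST-tagged S. cerevisiae TFs (full-length or DBD) made by in vitro transcription/translation (PURExpress), about 100-200 nM. Bound TF was detected with fluorescent anti-GST. Each ungapped 8-mer (which stands for itself and its reverse complement) is scored by the PBM enrichment score (E-score), a modified Wilcoxon-Mann-Whitney statistic from -0.5 to +0.5, computed with the Universal PBM Analysis Suite. Scale: above 0.35 generally sequence-specific binding.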

Sequence	PBM E-score
AGAGCATG	-0.17
TGGCGTAA	0.0743
GACAACCC	0.0735
TATACGCA	0.449
CTCGCTTA	0.423
AAATCTCC	-0.271
CATCAGCC	-0.104
ATCGTAAC	0.372
CCACGAGC	-0.0694
AAACTTTA	-0.0184
AGCGTACG	0.354
CGTTAAAC	0.411
GGTATGAC	-0.204
AGCTGTAT	-0.0312
GTGAACGA	0.453
AGCATCCG	0.106
AGCCAACA	-0.098
GGCGTTAA	0.161
CTCGCATA	0.363
ACAGAGCG	-0.0821
CAAGCGAC	0.169
CGGTTACA	0.156

Sequence	PBM E-score
CCGTAGCA	0.0702
ATCGTTAA	0.435
CGTACGAC	0.449
GATTGTGA	-0.112
CGATATGC	0.149
ATACGGGA	0.382
CTAGACCA	-0.217
GATACGTA	0.254
CTCTCCTA	0.0887
AGATACGC	0.201
ACTGACTC	-0.192
GGAAACAA	-0.0508
CGCAAGCG	0.115
AGGTTACG	0.221
TGCGAGCA	0.21
CAGAACGG	0.139
CGAACGCC	0.0792
CCGTCGGA	0.0146
AGCGTTAC	0.0438
ATTTCTTC	-0.026
ACATACGG	0.354
AGCGTACC	0.212

Sequence	PBM E-score
AGCTCGTG	0.107
ATCTCCTG	-0.0597
ATGGTACC	-0.257
AATATACG	0.465
CTGTCGAA	-0.181
AAACGGCG	0.401
GGTATGCA	-0.00862
CACGTATA	0.433
AGCGTATA	0.444
ACCACCTC	-0.111
CCATTTCA	-0.241
CGCATACC	0.212
GACGACAA	0.0707
CGTTCGTC	0.293
ACGAGATA	0.355
CAGAATTA	-0.0215
AGTATAAC	0.172
TATCGCGA	0.182
AACGCGAA	0.23
CACGACTC	0.0449
AGTCAAGG	-0.208
CAACGATA	0.228

Sequence	PBM E-score
ACACTCAT	-0.233
GGTTTATA	0.144
ACGTTCCC	0.0935
CCTGCAAA	-0.0886
GGCGTAAA	0.279
CTTCATAA	-0.121
AAGGCCGT	0.244
AAACGAGA	0.469
GATTCGTA	0.438
ATACGGGC	0.426
ACAGCGGT	-0.15
ATTTTACG	0.394
ATTACGTG	-0.118
AACGATCG	0.383
ATTTCGTG	0.0688
AGTCGTGA	-0.0656
ATTATAAC	-0.061
ACGGGCTC	0.128
AACGAACA	0.426
AATGAGCT	-0.163
CCCTGCGC	-0.276
